Sampled rows, rich in hits. Any-hit rate of the full collection: about 19%.
TDP1 cell noCPT – qHTS for Inhibitors of human tyrosyl-DNA phosphodiesterase 1 (TDP1): qHTS in cells in absence of CPT | AID 686978, 2013 | Potency, µM (highest dose often 46.2 µM), inactives show at the top dose activity change, negative = growth inhibition, actives largely listed as inhibitors | DT40 Tdp1-/- hTDP1 cells, no CPT, ATP luminescence, 48 h | hit rate 15% among 420,000; note: potency is the fitted concentration of half-maximal effect; nearly all actives have a fitted effect of over 55% in size
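Camptothecin absent (DMSO only). Human TDP1-complemented DT40 knockout cells, 400 cells/well, 37 °C for minimum 48 hr; ATP measured via CellTiter-Glo, 30 min dark incubation, luminescence.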
HT1080NT lethal – kills 2HG-producing HT-1080-NT fibrosarcoma cells; HT-1080-NT fibrosarcoma viability, CellTiter-Glo ATP luminescence, 48 h; Potency, µM (series often up to 46.1 µM), inactives show top-dose activity, negative = less viability, actives largely listed as cytotoxic; hit rate 1.6% among 360,000; AID 686970;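 note: NT is the 2HG producing partner of a matched IDH1 knockdown line; potency is the fitted concentration of half-maximal effect; 0% = DMSO-treated cells and -100% = media-only wells without cells; nearly all actives have a fitted effect of over 55% in size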
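Fibrosarcoma NT cells, 750 per well in 5% FBS RPMI, were exposed to compound for 48 hours. Viability: CellTiter-Glo luminescence.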
TDP1 cell CPT – DT40-hTDP1 cell growth loss with CPT; Potency, µM (doses to about 46.2 µM), for inactives: at the top dose activity change, negative = growth inhibition, hits mostly inhibitors; AID 686979; hit rate 12% among 420,000; chicken DT40 Tdp1-/-;hTDP1 cells + 20 nM CPT, ATP luminescence, 48 h; note: potency is the fitted concentration of half-maximal effect; nearly all actives have a fitted effect of over 55% in size
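Chicken DT40 Tdp1-/- cells stably complemented with human TDP1 were seeded at 400 cells/well in medium containing 20 nM camptothecin, exposed to pin-transferred compounds, and grown at 37 °C for at least 48 hr. Viability was read as ATP luminescence.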
HT1080 IDH1KD tx – toxicity to HT-1080 IDH1 knockdown cells (counter line); HT-1080 IDH1 knockdown viability, ATP luminescence, 48 h; Potency, µM (doses to about 46.1 µM), without a hit: at the top dose activity, negative = toxicity, hits mostly cytotoxic; hit rate 2% among 360,000;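 note: potency is the fitted concentration of half-maximal effect; 0% = DMSO wells and -100% = cell-free medium wells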
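HT-1080-IDH1KD cells (IDH1 knocked down), 750/well in RPMI with 5% FBS, treated with compound 48 h at 37 degrees C. Viability by CellTiter-Glo luminescence, normalised to DMSO and no-cell wells; concentration-response curves classed.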
IL-1B inflam inh – inhibitors of inflammasome signaling (IL-1 beta secretion). activity change, % at 57.5 µM. THP-1 LPS/ATP IL-1B secretion, AlphaLISA, 16 h; stronger effect = lower value. hit rate 4.7% among 360,000; in the data active = activity change below about -50%; inconclusive = mostly about -30% to -49%
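Secreted IL-1B measured by AlphaLISA bead assay after 16 h compound exposure of THP-1 cells; compounds (final up to 57.5 uM) added 1 h before LPS (250 ng/mL) and ATP (1.25 mM) stimulation; lower signal means less secretion.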
uPA generation – cell surface uPA generation inhibition | hit rate 0.31% among 330,000 | cell surface uPA generation assay, qHTS | Potency, µM (titrated, usually from 38.3 µM), for the others: top-dose activity change, negative = inhibition, most hits filed as inhibitors; active = well fitted inhibition curve with a large enough effect; inconclusive = small, poorly fitted or top-dose-only effect; inactive = no such curve, though single readings can be large or run the other way; tested in mouse RAW 264.7 cells; note: potency is the fitted concentration of half-maximal effect; nearly all actives have a fitted effect of over 55% in size
An asterisk follows results filed as active; ? = inconclusive; . = no result shown; ! = not confirmed by another sample; [ ] = remark or other dose. Unless noted, calls come from the whole dose curve; as a rule, active = well fitted curve in the direction sought with a large enough effect; inconclusive = small, poorly fitted or top-dose-only effect, or another doubt; inactive = no such curve, though single readings can be large; an effect the other way counts as inactive or inconclusive. Unless noted, % is set by controls: 0 for no effect and ±100 for the full control effect.

SMILES	TDP1 cell noCPT	HT1080NT lethal	TDP1 cell CPT	HT1080 IDH1KD tx	IL-1B inflam inh	uPA generation
CCOc1ccc(NS(=O)(=O)c2c(C)nc3sc(C)c(C)n3c2=O)cc1	?	.	18.4µM*	.	.	.
COc1cc2c(N3CCN(C(=O)Nc4ccc(OC(C)C)cc4)CC3)ncnc2cc1OCCCN1CCCCC1	21.1µM*	.	?	.	.	.
Cc1ccc(Cn2c(C(=O)O)c(CNCc3cccs3)c3ccc(C)cc32)cc1	?	.	14.6µM*	.	.	.
Nc1ccc(N2CCN(C(=O)c3ccco3)CC2)cc1	18.4µM*	-6.0%	15.8µM*	-18.0%	5.8	.
CN=c1scc(-c2ccc(OC)cc2)n1/N=C(\C)c1cccnc1	18.4µM*	?	?	?	-26.6	.
CCOc1ccc(S(=O)(=O)NCc2ccc3c(c2)CCN3C(=O)c2ccc(C)cc2)cc1	9.2µM*	.	13µM*	.	.	.
Cc1onc(-c2c(F)cccc2Cl)c1-c1nnc(-c2ccc(C(F)(F)F)cc2)o1	?	-22.1%	?	25.9µM*	.	3.9%
CCN(CC)CCCNC(=O)c1cc(-c2ccc(OC)c(OC)c2)on1	32.2%	.	-2.4%	.	.	.
COc1ccc(S(=O)(=O)N2CCOC2CNC(=O)C(=O)NCCc2ccc(S(N)(=O)=O)cc2)cc1 (stereo not drawn)	-11.3%	20.8%	?	0.3%	17.2	6.4%
O=C(COc1ccc(Cl)cc1)N1N=C(c2cccs2)CC1c1ccco1 (stereo not drawn)	16.4µM*	-14.8%	25.9µM*	-4.7%	-10.2	-3.4%
COc1ccc(C2=NS(=O)(=O)N(C)C(C(=O)Nc3ccc(OC)c(OC)c3)=C2)cc1	16.4µM*	0.6%	?	0.7%	9.4	-18.0%
CCc1nn2c(=O)c(S(=O)(=O)Nc3ccc(C)c(C)c3)c(C)nc2s1	23.1µM*	.	?	.	.	.
CCN=C1S/C(=C\c2cc(OCC)c(O)cc2Br)C(=O)N1CC	11.6µM*	18.4µM*	20.6µM*	20.6µM*	-20.0	-3.1%
COc1ccc(OC)c(/C=N/NC(=O)C(=O)N/N=C/c2cc(OC)ccc2OC)c1	?	-9.9%	4.2%	-17.1%	9.6	1.1%
c1ccc2c(c1)CCCC2C1=NCCN1 (stereo not drawn)	-11.1%	?	-25.9%	7.9%	3.1	4.4%
Cc1nn(CC(=O)NCC(C)c2ccccc2)c(=O)c2cc3ccccc3n12 (stereo not drawn)	-27.6%	.	-23.3%	.	.	.
CC(=O)Nc1ccccc1-c1nc2ccccc2n(Cc2cccc(Br)c2)c1=O	?	.	-3.8%	.	.	.
CCOc1ccccc1C(=O)OC(C)C(=O)Nc1ccc(S(=O)(=O)N2CCCC2)cc1 (stereo not drawn)	?	1.2%	-22.7%	-0.2%	-14.9	11.0%
COC(=O)N/N=C/c1ccccc1OCCOc1ccc(OC)cc1	16.4µM*	?	-91.6%	-21.1%	-10.9	-9.0%
COc1ccccc1NC(=S)N(CCCN1CCOCC1)Cc1cccs1	?	0.8%	-10.5%	0.0%	13.3	7.2%
Cc1cccc(CN2CCCC(C(=O)Nc3ccccc3Oc3cccnc3)C2)c1 (stereo not drawn)	?	-19.4%	?	-19.2%	-55.6*	3.1%
COc1cccc(Nc2cc(C)nc3ccccc23)c1	20.6µM*	-13.7%	?	-15.1%	9.3	-4.6%
Oc1ccc(CNc2ccccc2F)c2cccnc12	2.06µM*	?	2.06µM*	?	105.7	-7.2%
CCc1nc2c(OCc3ccccc3C)cccn2c1N(C)C(=O)C1CC1	23.1µM*	?	?	7.2%	-1.2	.
COc1ccc(C(=O)C2CCCN(Cc3nc4ccccc4nc3C)C2)cc1OC (stereo not drawn)	?	-2.9%	-22.6%	-19.1%	-14.7	-6.4%
SMILES	TDP1 cell noCPT	HT1080NT lethal	TDP1 cell CPT	HT1080 IDH1KD tx	IL-1B inflam inh	uPA generation
CCC(C)C(=O)Nn1c(C2CC2)nc2cc(OC)c(OC)cc2c1=O (stereo not drawn)	-2.7%	?	-13.6%	4.9%	4.5	-8.3%
Cc1ccccc1-c1ccc2ncnc(NC3CC3)c2c1	?	.	16.4µM*	.	.	.
O=C(N/N=C\c1ccc(COc2ccc([N+](=O)[O-])cc2)o1)c1ccc(Cl)cc1	?	-14.7%	?	-25.9%	-60.0*	1.4%
CN(C)N1C(N)=C(C#N)C(c2ccccc2)C2=C1CC(C)(C)CC2=O (stereo not drawn)	-12.8%	6.6%	-0.3%	20.0%	-11.3	-1.4%
Cc1cc(F)ccc1S(=O)(=O)Nc1nc2ccccc2nc1Cl	?	-8.6%	?	-8.6%	-50.6*	-0.1%
c1ccc2c(CCNc3ncnc4nc[nH]c34)cccc2c1	18.4µM*	1.4%	23.1µM*	-15.1%	104.0	-6.1%
COc1ccc(NC(=O)Cn2c(=O)n(CCCC(=O)NCCc3ccc(C)cc3)c(=O)c3ccccc32)cc1Cl	-17.4%	.	-13.3%	.	.	.
O=C(Nc1ccc([N+](=O)[O-])cc1)c1cn(-c2ccccc2)nc1-c1cc2ccccc2o1	10.3µM*	-1.3%	8.2µM*	-2.7%	5.0	0.6%
C[C@H](O)[C@@H]1C(=O)N2CCc3c([nH]c4ccccc34)[C@@H]2C[C@@H]1N(C)C(=O)Nc1cccc2ccccc12	?	?	?	?	-15.3	.
CCOC(=O)C1CCCN(C(=O)c2cc(S(=O)(=O)Nc3ccccc3OC)ccc2C)C1 (stereo not drawn)	?	3.6%	-22.9%	-4.1%	-2.8	-2.7%
Cc1ccccc1C(NC(=O)C1CCN(Cc2ccc(Oc3ccccc3)cc2)CC1)c1ccsc1 (stereo not drawn)	18.4µM*	20.6µM*	18.4µM*	?	?	.
COc1ccc(C#Cc2cccc(-c3nc(C(=O)NCc4ccc(Oc5ccccc5)cc4)cc4c3[C@@H](CCO)N(S(=O)C(C)(C)C)C4)c2)cc1OC (stereo partly drawn)	?	20.6µM*	?	?	-11.2	.
O=C(O)c1cnn2c1NC(c1ccc(F)cc1)CC2C(F)(F)F (stereo not drawn)	-4.7%	-1.9%	-19.5%	-1.2%	17.1	4.7%
C/C(=N\O)c1cc(Cl)cc(Cl)c1O	-17.9%	?	-2.0%	-27.5%	-82.6*	-1.0%
Cc1ccc(SCc2[nH]nc3c2C(c2ccco2)C(C#N)=C(N)O3)cc1 (stereo not drawn)	?	?	?	-23.9%	-20.2	-23.5%
Cc1ccc(O)c(C(=O)C=Cc2ccccc2)c1	20.6µM*	?	?	?	-101.1*	-9.0%

From PubChem
